# Laboratory results as given in the supplement of paper PMC11732987, “Enantioselective OTUD7B fragment discovery through chemoproteomics screening and high-throughput optimisation” (Communications Chemistry, 2025).
# Unmarked numbers belong to inactive results.
# What was measured:
# Assay in all cases: log2 ratio of Biotin-Ahx-Ub-VS probe labelling (fragment/DMSO); higher = less target engagement (more negative = stronger competition), active = hit call of the paper (q ≤ 0.05, log2 ratio ≤ -1)
# Details in all cases: compound concentration: 200 uM; treatment time: 3 h
# USP19 = biological target: T1, USP19 (UniProt O94966)
# T1 sequence (whole entry): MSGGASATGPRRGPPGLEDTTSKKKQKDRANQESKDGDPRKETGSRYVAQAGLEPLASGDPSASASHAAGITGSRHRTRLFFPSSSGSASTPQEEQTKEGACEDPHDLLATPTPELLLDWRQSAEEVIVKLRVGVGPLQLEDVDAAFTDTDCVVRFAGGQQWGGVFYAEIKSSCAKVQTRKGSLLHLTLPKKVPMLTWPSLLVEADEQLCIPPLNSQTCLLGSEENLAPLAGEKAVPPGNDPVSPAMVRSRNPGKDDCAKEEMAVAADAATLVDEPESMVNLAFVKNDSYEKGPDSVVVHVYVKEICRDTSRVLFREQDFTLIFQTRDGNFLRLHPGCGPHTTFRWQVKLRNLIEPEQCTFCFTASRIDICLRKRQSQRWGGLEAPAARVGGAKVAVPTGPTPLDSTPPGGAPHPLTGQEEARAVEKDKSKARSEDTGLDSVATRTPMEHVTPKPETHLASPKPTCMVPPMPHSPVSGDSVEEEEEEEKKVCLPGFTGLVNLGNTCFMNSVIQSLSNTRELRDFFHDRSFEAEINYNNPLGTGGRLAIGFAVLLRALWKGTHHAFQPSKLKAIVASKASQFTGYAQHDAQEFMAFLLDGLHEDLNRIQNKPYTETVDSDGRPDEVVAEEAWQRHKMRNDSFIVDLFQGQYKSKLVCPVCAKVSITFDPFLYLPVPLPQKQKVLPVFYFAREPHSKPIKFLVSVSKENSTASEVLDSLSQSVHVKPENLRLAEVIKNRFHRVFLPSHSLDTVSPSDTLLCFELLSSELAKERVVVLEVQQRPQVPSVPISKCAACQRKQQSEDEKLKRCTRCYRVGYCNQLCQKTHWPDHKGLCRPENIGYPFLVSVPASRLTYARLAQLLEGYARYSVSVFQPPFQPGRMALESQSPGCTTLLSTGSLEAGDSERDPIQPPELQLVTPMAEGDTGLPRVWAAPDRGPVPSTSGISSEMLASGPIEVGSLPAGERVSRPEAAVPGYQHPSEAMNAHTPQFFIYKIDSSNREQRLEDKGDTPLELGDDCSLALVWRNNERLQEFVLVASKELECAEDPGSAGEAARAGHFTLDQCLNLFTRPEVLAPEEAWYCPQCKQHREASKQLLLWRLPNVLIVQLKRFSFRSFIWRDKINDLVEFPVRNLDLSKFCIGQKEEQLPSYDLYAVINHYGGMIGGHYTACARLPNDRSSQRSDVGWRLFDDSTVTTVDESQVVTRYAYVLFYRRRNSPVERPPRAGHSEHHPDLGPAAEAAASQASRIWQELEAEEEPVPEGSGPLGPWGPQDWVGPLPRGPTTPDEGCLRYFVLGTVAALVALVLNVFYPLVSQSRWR
# In short: (§1)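 Average log2 ratios of fragment over vehicle were obtained by unpaired t-test from global-median-normalised Spectronaut label-free quantities. Proteins with ≥2 unique peptides were included. HEK293T lysate (495 µg per sample) was treated in triplicate with fragment at 200 µM or vehicle for 3 h, then with Biotin-Ahx-Ub-VS at 0.5 µM final for 1 h, and labelled DUBs were NeutrAvidin-enriched and run by diaPASEF LC-MS/MS.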
# USP22 = biological target: T2, USP22 (UniProt Q9UPT9)
# T2 sequence (whole entry): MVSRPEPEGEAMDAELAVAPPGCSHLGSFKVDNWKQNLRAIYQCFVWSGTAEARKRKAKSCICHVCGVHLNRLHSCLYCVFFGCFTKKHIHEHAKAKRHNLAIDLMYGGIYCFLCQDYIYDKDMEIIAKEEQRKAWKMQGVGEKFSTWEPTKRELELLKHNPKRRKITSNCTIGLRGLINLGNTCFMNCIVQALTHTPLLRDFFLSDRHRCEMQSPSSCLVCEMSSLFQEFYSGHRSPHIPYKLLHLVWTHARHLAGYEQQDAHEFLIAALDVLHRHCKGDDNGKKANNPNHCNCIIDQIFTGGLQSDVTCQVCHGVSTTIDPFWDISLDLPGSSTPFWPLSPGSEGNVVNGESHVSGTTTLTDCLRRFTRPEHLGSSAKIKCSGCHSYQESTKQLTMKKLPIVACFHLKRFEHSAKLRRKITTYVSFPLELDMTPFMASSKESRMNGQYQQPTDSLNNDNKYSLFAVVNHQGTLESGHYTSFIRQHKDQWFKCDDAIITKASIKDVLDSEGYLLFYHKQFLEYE
# In short: as §1
# USP24 = USP24 (UniProt Q9UPU5)
# In short: as §1
# USP25 = biological target: T3, USP25 (UniProt Q9UHP3)
# T3 sequence (whole entry): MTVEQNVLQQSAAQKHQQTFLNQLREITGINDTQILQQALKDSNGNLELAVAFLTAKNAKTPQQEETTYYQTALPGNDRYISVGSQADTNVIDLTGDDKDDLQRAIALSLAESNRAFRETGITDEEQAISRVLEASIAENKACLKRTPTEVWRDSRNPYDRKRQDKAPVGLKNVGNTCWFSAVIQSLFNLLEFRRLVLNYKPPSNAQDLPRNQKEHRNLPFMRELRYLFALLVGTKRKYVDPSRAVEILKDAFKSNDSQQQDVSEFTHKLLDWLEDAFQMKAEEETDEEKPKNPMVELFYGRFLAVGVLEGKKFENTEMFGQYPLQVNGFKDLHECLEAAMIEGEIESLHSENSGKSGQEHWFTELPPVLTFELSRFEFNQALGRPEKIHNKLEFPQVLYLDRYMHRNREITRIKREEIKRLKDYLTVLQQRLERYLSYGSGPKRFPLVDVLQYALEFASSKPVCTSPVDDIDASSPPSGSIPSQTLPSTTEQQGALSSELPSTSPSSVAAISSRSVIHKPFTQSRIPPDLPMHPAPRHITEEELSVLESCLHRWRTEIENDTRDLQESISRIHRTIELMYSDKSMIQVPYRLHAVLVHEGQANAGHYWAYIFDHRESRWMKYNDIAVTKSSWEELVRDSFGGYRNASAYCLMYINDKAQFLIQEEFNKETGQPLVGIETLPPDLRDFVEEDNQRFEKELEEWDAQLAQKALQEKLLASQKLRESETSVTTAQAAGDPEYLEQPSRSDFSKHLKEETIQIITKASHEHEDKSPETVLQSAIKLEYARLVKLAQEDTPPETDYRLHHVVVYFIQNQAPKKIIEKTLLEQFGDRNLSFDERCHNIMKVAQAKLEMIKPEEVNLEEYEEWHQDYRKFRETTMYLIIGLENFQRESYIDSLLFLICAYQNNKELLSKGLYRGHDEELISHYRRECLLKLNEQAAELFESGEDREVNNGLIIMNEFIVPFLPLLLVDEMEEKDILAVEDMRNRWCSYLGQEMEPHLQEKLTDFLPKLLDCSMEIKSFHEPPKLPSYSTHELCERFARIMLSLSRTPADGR
# In short: as §1
# USP28 = biological target: T4, USP28 (UniProt Q96RU2)
# T4 sequence (whole entry): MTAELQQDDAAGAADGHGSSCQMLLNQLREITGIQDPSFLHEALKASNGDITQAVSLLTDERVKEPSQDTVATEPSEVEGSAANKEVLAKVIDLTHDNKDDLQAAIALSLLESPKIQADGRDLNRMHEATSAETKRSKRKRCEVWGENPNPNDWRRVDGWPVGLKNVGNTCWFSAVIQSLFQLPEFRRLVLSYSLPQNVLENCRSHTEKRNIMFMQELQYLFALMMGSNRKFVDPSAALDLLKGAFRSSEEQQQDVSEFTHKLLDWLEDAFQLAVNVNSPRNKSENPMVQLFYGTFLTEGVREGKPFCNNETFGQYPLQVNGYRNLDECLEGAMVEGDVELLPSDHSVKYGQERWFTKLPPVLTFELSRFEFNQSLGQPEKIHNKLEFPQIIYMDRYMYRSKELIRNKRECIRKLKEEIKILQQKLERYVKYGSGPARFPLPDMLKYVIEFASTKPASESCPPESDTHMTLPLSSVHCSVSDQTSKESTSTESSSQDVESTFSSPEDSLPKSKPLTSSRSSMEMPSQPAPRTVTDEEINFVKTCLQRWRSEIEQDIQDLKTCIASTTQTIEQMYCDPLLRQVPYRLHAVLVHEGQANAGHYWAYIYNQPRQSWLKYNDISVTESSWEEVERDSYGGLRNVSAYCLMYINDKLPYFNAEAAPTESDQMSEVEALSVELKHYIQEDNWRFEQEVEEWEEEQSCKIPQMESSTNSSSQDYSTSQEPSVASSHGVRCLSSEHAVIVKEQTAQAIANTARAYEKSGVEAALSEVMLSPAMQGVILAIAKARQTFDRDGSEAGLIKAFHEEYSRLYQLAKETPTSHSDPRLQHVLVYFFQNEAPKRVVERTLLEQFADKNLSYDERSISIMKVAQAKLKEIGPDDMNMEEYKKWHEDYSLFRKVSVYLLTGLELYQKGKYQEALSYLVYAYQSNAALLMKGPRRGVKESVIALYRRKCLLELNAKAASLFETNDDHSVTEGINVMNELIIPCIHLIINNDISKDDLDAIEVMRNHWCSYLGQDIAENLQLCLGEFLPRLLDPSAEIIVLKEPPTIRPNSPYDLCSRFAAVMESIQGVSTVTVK
# In short: as §1
# Sequence of USP24 (Q9UPU5 whole entry): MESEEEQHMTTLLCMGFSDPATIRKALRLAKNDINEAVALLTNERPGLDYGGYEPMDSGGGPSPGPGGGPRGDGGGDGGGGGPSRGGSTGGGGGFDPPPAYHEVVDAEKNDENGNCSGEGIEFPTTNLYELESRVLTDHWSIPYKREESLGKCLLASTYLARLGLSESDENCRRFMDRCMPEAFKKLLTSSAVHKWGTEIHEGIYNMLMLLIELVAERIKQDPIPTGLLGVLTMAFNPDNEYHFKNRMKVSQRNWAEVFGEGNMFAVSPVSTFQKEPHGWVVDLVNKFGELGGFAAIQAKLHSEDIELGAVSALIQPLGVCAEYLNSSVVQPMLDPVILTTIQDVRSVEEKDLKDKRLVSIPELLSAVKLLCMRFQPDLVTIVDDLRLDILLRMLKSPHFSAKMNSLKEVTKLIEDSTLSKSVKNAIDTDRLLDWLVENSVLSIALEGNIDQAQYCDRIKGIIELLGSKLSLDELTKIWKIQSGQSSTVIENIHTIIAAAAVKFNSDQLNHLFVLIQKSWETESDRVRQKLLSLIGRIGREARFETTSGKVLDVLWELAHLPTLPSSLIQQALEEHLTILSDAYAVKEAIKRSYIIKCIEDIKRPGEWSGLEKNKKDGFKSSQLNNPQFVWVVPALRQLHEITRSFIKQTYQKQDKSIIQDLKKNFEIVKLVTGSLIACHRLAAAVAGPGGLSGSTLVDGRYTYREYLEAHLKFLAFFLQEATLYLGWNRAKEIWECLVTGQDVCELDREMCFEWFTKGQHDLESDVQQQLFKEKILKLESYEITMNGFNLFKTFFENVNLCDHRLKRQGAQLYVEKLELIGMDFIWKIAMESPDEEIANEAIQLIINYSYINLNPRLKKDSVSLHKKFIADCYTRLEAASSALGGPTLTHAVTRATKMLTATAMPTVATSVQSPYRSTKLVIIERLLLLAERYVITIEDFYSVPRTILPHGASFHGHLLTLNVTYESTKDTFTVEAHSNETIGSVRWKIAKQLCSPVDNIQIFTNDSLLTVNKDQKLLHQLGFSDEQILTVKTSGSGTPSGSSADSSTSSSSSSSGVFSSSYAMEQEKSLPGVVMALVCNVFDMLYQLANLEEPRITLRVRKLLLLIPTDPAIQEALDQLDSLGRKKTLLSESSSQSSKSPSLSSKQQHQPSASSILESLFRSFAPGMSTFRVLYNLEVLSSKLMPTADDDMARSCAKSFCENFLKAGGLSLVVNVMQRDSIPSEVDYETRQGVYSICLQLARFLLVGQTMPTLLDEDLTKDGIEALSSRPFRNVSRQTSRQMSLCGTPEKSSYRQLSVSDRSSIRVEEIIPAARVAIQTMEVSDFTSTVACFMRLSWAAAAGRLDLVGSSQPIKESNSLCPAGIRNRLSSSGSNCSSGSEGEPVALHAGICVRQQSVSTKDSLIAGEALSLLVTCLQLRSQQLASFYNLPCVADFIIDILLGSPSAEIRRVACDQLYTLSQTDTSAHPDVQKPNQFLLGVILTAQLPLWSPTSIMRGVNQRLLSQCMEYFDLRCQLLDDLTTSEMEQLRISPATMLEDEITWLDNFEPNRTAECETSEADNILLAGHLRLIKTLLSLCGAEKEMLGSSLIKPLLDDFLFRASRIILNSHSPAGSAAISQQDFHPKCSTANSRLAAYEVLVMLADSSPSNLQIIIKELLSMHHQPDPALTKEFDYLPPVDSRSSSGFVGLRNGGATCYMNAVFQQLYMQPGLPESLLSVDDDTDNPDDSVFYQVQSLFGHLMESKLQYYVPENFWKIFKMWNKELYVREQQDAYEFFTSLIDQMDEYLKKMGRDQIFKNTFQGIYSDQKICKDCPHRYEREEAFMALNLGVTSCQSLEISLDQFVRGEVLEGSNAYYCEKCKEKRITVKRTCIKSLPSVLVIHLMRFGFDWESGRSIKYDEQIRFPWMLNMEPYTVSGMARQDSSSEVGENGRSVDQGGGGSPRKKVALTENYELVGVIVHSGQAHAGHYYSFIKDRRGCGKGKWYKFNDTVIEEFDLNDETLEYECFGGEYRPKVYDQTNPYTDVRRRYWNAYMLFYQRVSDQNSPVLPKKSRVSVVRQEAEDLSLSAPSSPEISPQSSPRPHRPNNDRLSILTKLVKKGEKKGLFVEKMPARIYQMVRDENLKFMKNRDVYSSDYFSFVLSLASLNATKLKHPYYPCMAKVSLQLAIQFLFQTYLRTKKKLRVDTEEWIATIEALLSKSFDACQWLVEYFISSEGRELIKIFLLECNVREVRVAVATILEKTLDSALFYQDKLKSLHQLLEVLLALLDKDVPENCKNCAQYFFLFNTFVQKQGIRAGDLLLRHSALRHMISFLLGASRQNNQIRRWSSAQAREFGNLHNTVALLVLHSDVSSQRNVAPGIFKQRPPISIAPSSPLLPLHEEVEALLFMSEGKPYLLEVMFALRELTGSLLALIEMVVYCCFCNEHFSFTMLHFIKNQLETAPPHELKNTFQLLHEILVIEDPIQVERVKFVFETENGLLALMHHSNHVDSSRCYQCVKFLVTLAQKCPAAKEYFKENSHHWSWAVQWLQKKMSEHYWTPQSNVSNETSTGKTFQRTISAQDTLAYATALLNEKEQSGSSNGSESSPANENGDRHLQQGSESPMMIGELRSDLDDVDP
smiles,measurement,setting,value
O=C(CCl)N1c2ccccc2NC(=O)C12CCCC2,log2 ratio of Biotin-Ahx-Ub-VS probe labelling,USP19,-0.0862
same,log2 ratio of Biotin-Ahx-Ub-VS probe labelling,USP22,0.00548
same,log2 ratio of Biotin-Ahx-Ub-VS probe labelling,USP24,-2.66 (active)
same,log2 ratio of Biotin-Ahx-Ub-VS probe labelling,USP25,-0.252
same,log2 ratio of Biotin-Ahx-Ub-VS probe labelling,USP28,-0.397
